# PubChem BioAssay AID2551 (National Center for Advancing Translational Sciences (NCATS), 2010)
# In all, about 310,000 compounds went through this assay and about 17,000 (5.5%) were called active. Not shown: some 11% with an inconclusive outcome. Calls follow the shape of the dose curve; as a rule, active = well fitted inhibition curve with a large enough effect; inconclusive = small, poorly fitted or top-dose-only effect, or effect the other way; inactive = no such curve, though single readings can be large or run the other way. Shown is part of a subset that was picked to be rich in actives. Where a call stands in place of a potency, no number is given.
# Molecular target: Nuclear receptor ROR-gamma (Mus musculus) (UniProt P51450)
# Assay: qHTS for inhibitors of ROR gamma transcriptional activity; also: nearly all actives have a fitted effect of over 60% in size
# Settings: Drosophila S2 Gal4-RORgamma UAS-luciferase reporter, 20 h; series mostly up to 53.6 µM
# Procedure, shortened: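 ROR gamma transcriptional activity was tracked as Gal4-UAS luciferase output in stably transfected Drosophila Schneider cells, with compound added 1 hr before 700 uM copper sulfate induction and a 20 hr ambient-temperature incubation.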
# Potency is read from the fitted curve at half-maximal effect.
# Nuclear receptor ROR-gamma (Mus musculus), sequence (P51450 whole entry, looked up): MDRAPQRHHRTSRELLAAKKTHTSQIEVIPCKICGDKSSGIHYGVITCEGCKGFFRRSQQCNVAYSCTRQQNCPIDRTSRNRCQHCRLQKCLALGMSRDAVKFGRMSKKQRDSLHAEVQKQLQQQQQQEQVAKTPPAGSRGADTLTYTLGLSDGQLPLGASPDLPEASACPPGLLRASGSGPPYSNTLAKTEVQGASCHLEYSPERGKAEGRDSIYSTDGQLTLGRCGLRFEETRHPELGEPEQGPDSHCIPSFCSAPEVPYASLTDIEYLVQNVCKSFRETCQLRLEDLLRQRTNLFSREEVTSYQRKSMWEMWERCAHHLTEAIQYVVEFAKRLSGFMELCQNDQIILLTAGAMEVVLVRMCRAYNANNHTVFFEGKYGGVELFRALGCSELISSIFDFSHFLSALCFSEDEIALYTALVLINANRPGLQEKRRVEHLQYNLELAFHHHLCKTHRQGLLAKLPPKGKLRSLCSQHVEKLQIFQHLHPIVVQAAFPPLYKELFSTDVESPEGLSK
Structure (SMILES),Potency,"activity change, negative = inhibition"
COc1ccc(N)c(OC)c1,inactive,–
COCC1CCN(C(=O)CCc2nnc(C3(c4ccc(Cl)cc4)CCC3)o2)C1 (stereo unspecified),inactive,–
COc1ccccc1/C=N\Nc1cc(C)nc(-n2nc(C)cc2C)n1,0.251 µM (active),–
Cc1ccc(C(CNC(=O)Nc2cccc(C)c2)N2CCN(C)CC2)cc1 (stereo unspecified),inactive,–
CC(=O)c1ccc(NC(=O)CCNS(=O)(=O)c2cc(Br)cnc2N)cc1,inactive,–
Cc1ccc2c(C)c(C(=O)N(C)Cc3ccncn3)oc2c1C,inactive,–
CCOc1cc(NC(=O)c2ccccn2)c(OCC)cc1NC(=O)c1ccc(OC)cc1,inactive,–
CC(C)c1ccc(N2CCN(C(=O)c3ccccc3NC(=O)/C=C(\C(=O)O)c3ccccc3)CC2)cc1,3.16 µM (active),–
COc1ccc2c3c(c(=O)oc2c1)C1O[C@](CCCCN2C(=O)c4ccccc4C2=O)(Cc2c1ccc1ccccc21)O3,–,-28.3% [at 10 µM] (inactive)
CCOc1cc(NC(=O)c2ccco2)c(OCC)cc1NC(=O)COc1ccccc1,inactive,–
O=C(CN(Cc1ccc(Br)cc1)S(=O)(=O)c1ccccc1)NCc1ccncc1,inactive,–
CCN(CC)c1ccc(/C=N/Nc2nc(C)cc(C)n2)c(O)c1,1.78 µM (active),–
CCOC(=O)c1ccc(NC(=O)CNC(=O)c2ccco2)cc1,inactive,–
CCCc1ccc(OCC(O)CN2CCN(C(=O)OCC)CC2)cc1 (stereo unspecified),inactive,–
O=C(O)C1CCCN1C1=NS(=O)(=O)c2ccccc21 (stereo unspecified),inactive,–
Cc1c(NC(=O)CSc2cccc3cccnc23)c(=O)n(-c2ccccc2)n1C,7.94 µM (active),–
CCCNC(=O)c1ccc(N2CCC3(CC2)CC(c2ccc(Cl)cc2)=NO3)c([N+](=O)[O-])c1,inactive,–
CCN1/C(=C/C(=S)Nc2ccccc2)Sc2ccccc21,3.16 µM (active),–
COc1ccc(/C=C(\C#N)C(=O)ONC2=NCCCCC2)cc1,inactive,–
CCN(CC(=O)Nc1ccc2c(c1)OCO2)S(=O)(=O)c1ccccc1,inactive,–
S=C(NN=C1CCN(Cc2ccccc2)CC1)NC1CCCCC1,2.24 µM (active),–
CCOC(=O)N1CCC(N2Cc3cccc(C(=O)Nc4c(C)cccc4CC)c3C2=O)CC1,inactive,–

Structure (SMILES),Potency,"activity change, negative = inhibition"
CCCCNC(=S)NNC(=O)c1cc(C)on1,10 µM (active),–
O=C(NCc1ccco1)/C(=C/c1ccco1)NC(=O)c1ccccc1,inactive,–
CC(=O)N(C)c1ccc(NC(=O)Nc2cccc3ccccc23)cc1,inactive,–
COc1cccc(CNC(=O)Cc2csc(Nc3nc(=S)[nH]c4ccccc34)n2)c1,6.31 µM (active),–
Cc1nn(-c2ccccc2)c(Cl)c1/C=N/NC(=O)c1nn(C)cc1[N+](=O)[O-],inactive,–
CN(CC(=O)Nc1ccccc1C(F)(F)F)C(=O)Cc1ccccc1F,inactive,–
O=C(N/N=C/c1ccc([N+](=O)[O-])cc1)c1c[nH]c2ccccc12,inactive,–
COc1cc(N=Cc2c(O)[nH]c3ccccc23)cc(OC)c1OC,inactive,–
Cc1nn(-c2ccccn2)c2c1C(c1ccncc1)C1=C(CC(C)(C)CC1=O)N2 (stereo unspecified),inactive,–
Cc1ccnc(NC(=O)c2ccco2)n1,inactive,–
Clc1ccc(-c2ncc3ccccn23)c(Cl)c1,inactive,–
CCc1[nH]nc(C(=O)N2CCCC(CO)(Cc3ccc(F)cc3F)C2)c1C (stereo unspecified),inactive,–
COc1ccc(NC(=O)N2CCCC(C(=O)Nc3ccccc3OC)C2)cc1 (stereo unspecified),inactive,–
Cn1cc[n+](C)c1COc1ccc(C=O)cc1,–,-16.6% [at 1.91 µM] (inactive)
[2H]C(CCOS(N)(=O)=O)c1ccccc1 (stereo unspecified),inactive,–
O=C(Nc1nc2ccccc2s1)c1ccc2c(c1)OCO2,7.94 µM (active),–
CCn1c(C(O)c2cc(OC)ccc2OC)nc2ccccc21 (stereo unspecified),inactive,–
Cc1cc(C)c(OCC(=O)N(Cc2cccs2)C2CCS(=O)(=O)C2)c(C)c1 (stereo unspecified),inactive,–
O=C(Nc1ccc(F)cc1)C(=O)c1cn(CC(=O)N2CCOCC2)c2ccccc12,inactive,–
Cc1ccc2c(c1)N(CC(=O)N1CCCC(C)C1)C(=O)CO2 (stereo unspecified),inactive,–
COc1ccc2ccccc2c1/C=N/NC(=O)c1cc(C)[nH]n1,inactive,–
COc1cccc(/C=N/Nc2ccc(Cl)nn2)c1,inactive,–

Structure (SMILES),Potency,"activity change, negative = inhibition"
CC(=O)N/N=C/c1cc2c(cc1[N+](=O)[O-])OCO2,inactive,–
Oc1ccccc1C1=NN(c2ccccc2)C(c2ccccc2)C1 (stereo unspecified),inactive,–
O=C(NCCOc1ccccc1)c1ccccc1,inactive,–
O=C(CNC(=O)c1cccnc1)N/N=C/c1cccnc1,inactive,–
Cc1nc2cc(C(F)(F)F)ccc2n1CCNc1nc(-c2cc(Cl)c(N)c(Cl)c2)cs1,17.8 µM (active),–
CNC(=O)C(=O)N/N=C/c1ccccn1,inactive,–
C=Cn1cc[n+](CC(=O)c2ccc(OC)c(OC)c2)c1,inactive,–
CCOc1cc(-c2noc(CCCC(=O)NC3CCCCC3)n2)ccc1OC,inactive,–
COc1ccc(N2C(=O)C3CCCN3C2c2cccc(OC)c2)cc1 (stereo unspecified),inactive,–
COc1cc(CO)ccc1OCC(=O)Nc1cccc2ccccc12,inactive,–
COC(=O)c1cccc(C(=O)N2CCC(CCC(=O)NCc3ccc(F)cc3)CC2)c1,inactive,–
Cc1nc2sc(C(c3ccco3)N3CCOCC3)c(O)n2n1 (stereo unspecified),inactive,–
CCOc1cc(C2/C(=C(/O)c3ccc(S(=O)(=O)N4CCCCC4)cc3)C(=O)C(=O)N2CCOC)ccc1O (stereo unspecified),inactive,–
CC(=O)c1cc(CN2CCC(C(=O)Nc3cccc(-c4cscn4)c3)CC2)cs1,inactive,–
O=C(c1ccccc1)N1N=C(c2ccccc2O)CC1c1ccc(Br)cc1 (stereo unspecified),inactive,–
C=CCn1cnc2scc(-c3ccccc3)c2c1=O,inactive,–
Cc1cc(C)nc(SCC(=O)c2ccc(Cl)cc2)n1,inactive,–
COc1ccc2oc(=O)cc(-c3cc4ccccc4o3)c2c1,inactive,–
Cc1ccc(-c2n[nH]c(=S)n2/N=C/c2cc3c(cc2[N+](=O)[O-])OCO3)cc1,inactive,–
C=CCn1c(COc2ccccc2C)nnc1SCC(=O)O,inactive,–
O=C(CSc1ccc(-c2ccco2)nn1)Nc1cccc(F)c1,inactive,–
CCC(CC)COC(=O)C1=C(C)NC(=O)NC1c1ccc([N+](=O)[O-])cc1 (stereo unspecified),–,-0.183% [at 1.91 µM] (inactive)

Structure (SMILES),Potency,"activity change, negative = inhibition"
C=CCn1c(COc2ccccc2)nnc1SCC(=O)NCC(=O)OCC,inactive,–
COc1ccc(CCN(C)C(=O)C23CC4CC(CC(Cl)(C4)C2)C3)cc1OC,inactive,–
Cc1ccccc1-c1ccc(C(=O)O)s1,–,-6.92% [at 96.6 µM] (inactive)
CCC1(C)Cc2c(sc3nc(SC)nc(N)c23)CO1 (stereo unspecified),inactive,–
O=C(O)c1cc(S(=O)(=O)NC2CCCc3ccccc32)ccc1O (stereo unspecified),inactive,–
CN(C)CCN(C(=O)C1CCCCC1)c1nc2cc3c(cc2s1)OCO3,inactive,–
COc1ccccc1NC(=S)NC(=O)C(C)C,5.01 µM (active),–
Cc1cnc(NC(=O)c2ccc(Cl)nc2)s1,15.8 µM (active),–
O=C(CSCc1c(Cl)cccc1Cl)NN1C(=O)c2ccccc2C1=O,inactive,–
CC(=O)N1CCCc2cc(S(=O)(=O)N3CCCC(C(=O)N4CCN(c5cccc(Cl)c5)CC4)C3)ccc21 (stereo unspecified),5.62 µM (active),–
Cc1ccc(NC(=O)C2CCCN2C(=O)OCc2ccccc2)cc1C (stereo unspecified),inactive,–
CC(NC(=O)c1ccco1)C(=O)Nc1nc(-c2ccccn2)cs1 (stereo unspecified),11.2 µM (active),–
CC(=O)C1(C)N(O)C(C)(C)C(c2cccs2)=[N+]1[O-] (stereo unspecified),4.47 µM (active),–
CCN(CC)C(=O)N(CC)Cc1ccccc1,inactive,–
Cc1nn(Cc2ccc(C(=O)N3N=C(C(F)F)CC3(O)C(F)F)cc2)c(C)c1[N+](=O)[O-] (stereo unspecified),12.6 µM (active),–
CC(C)c1ccc(C(=O)OC2CCOC2=O)cc1 (stereo unspecified),inactive,–
COc1cc(/C=N/NC(=O)Cc2ccccc2)cc(OC)c1OC,inactive,–
CC(C)(C)n1nnnc1C(c1ccccc1F)N1CCN(C(=O)c2ccco2)CC1 (stereo unspecified),inactive,–
Nc1nc(SCC(=O)Nc2ccc(Cl)cc2C(F)(F)F)n[nH]1,inactive,–
COc1ccc(Oc2ncc3nc(C)c(=O)n(-c4ccccc4)c3n2)cc1,inactive,–
O=C(N/N=C/c1cccc(O)c1)c1cc2c(ccc3ccccc32)o1,inactive,–
O=C(CN1C(=O)c2cccnc2Oc2ccc(Cl)cc21)Nc1ccc(F)cc1,inactive,–

Structure (SMILES),Potency,"activity change, negative = inhibition"
Oc1oc(-c2ccccc2Br)nc1/C=N/c1ccccn1,8.91 µM (active),–
CC(c1ccco1)N(C(=O)Nc1ccccc1)C1CCCCC1 (stereo unspecified),inactive,–
O=C(/C=C/c1ccc(F)cc1)NCCNC(=O)/C=C/c1ccc(F)cc1,inactive,–
Cc1ccc(-c2cc(C(=O)NN)n[nH]2)o1,inactive,–
CCN(CC)CCCNC(=O)c1cc2c(=O)[nH]c3ccc(C)cc3c2s1,inactive,–
COc1cc(NC(=O)CSc2ccc(-c3cccnc3)nn2)cc(OC)c1,inactive,–
CCOc1ccccc1Nc1ccc2nonc2c1[N+](=O)[O-],inactive,–
COc1ccc(C(=O)NC(=S)Nc2ccc(Cl)cn2)cc1OC,7.94 µM (active),–
CCCCC1S/C(=N/N=C/c2cccs2)NC1=O (stereo unspecified),0.112 µM (active),–
O=S(=O)(c1ccc(Br)cc1)N1CCC(c2nc3ccccc3[nH]2)CC1,inactive,–
O=C(NC1CCN(Cc2ccccc2)CC1)c1ccccc1F,inactive,–
CCOC(=O)c1ccc(NC(=O)C2CC(=O)Nc3nc4ccccc4n32)cc1 (stereo unspecified),inactive,–
CCOC(=O)[C@H]1[C@H]2COc3cc(OC)ccc3[C@@H]2N2C(=O)N(c3ccc(Br)cc3)C(=O)[C@@]12C,inactive,–
CC(=O)c1c(N2CCN(c3ccc(F)cc3)CC2)nc(=S)n(-c2ccccc2)c1C,14.1 µM (active),–
Cc1ccc(NC(=O)NNC(=O)c2sccc2-n2cccc2)cc1,inactive,–
CCOC(=O)C1(Cc2ccccc2C)CCCN(C(=O)c2ccc(COC)o2)C1 (stereo unspecified),inactive,–
O=C(Cc1ccccc1F)NC1CCSc2ccccc21 (stereo unspecified),inactive,–
COc1ccc(S(=O)(=O)N2CCC(C(=O)N3CCCC3)CC2)cc1C,inactive,–
